U2OS ROS induce = cancer cell ROS induction | U2OS ROS induction, H2DCF-DA fluorescence | ROS induction (% of piperlongumine), % at 10 µM | 46,000 compounds, 2% hits | AID 624156; in the data active means ROS induction above about 79%, passing the limit was not always enough;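 further: 0% = DMSO vehicle median and 100% = reference compound median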
* hit, by the source's call. The sample as a whole holds a higher share of hits than the screen did.

`CCNc1nc(NC(C)(C)C)nc(N(C#N)CC(=O)OC)n1` gave U2OS ROS induce -45.
`C[C@@H]1CN([C@H](C)CO)C(=O)c2cccc(NC(=O)c3cnccn3)c2O[C@H]1CN(C)Cc1ccc(Oc2ccccc2)cc1` gave U2OS ROS induce 21.
Screening C[C@]12CCC3c4ccc(OS(=O)(=O)O)cc4CCC3C1CC[C@H]2O (some centres undefined) returned U2OS ROS induce -2.
Screening O=C1NN=C(c2ccccc2)/C1=C1\OC(c2ccccc2)=CS1 returned U2OS ROS induce 138*.
For NC(=O)c1c(NC(=O)CCSc2nc(-c3ccco3)cc(C(F)(F)F)n2)sc2c1CCC2 the results were U2OS ROS induce 38.
Screening C=CCOc1ccccc1/C=N/NC(=O)c1ccc(C(=O)NO)cc1 returned U2OS ROS induce -9.
`C[C@@H]1CN([C@H](C)CO)C(=O)Cc2cc(NC(=O)Nc3ccc4c(c3)OCO4)ccc2O[C@@H]1CN(C)C` gave U2OS ROS induce -2.
Cc1sc2ncnc(SCC(=O)NC3CCCCC3)c2c1C was read as U2OS ROS induce -6.
`C[C@H](CO)N1C[C@H](C)[C@H](CN(C)C(=O)NC2CCCCC2)Oc2ncc(-c3ccccc3)cc2C1=O` gave U2OS ROS induce 23.
For Cc1cccc(-c2nnc3sc(NC(=O)CC(C)C)nn23)c1 the results were U2OS ROS induce 0.
COc1ccc(CN(C)C[C@@H]2Oc3c(NS(=O)(=O)c4ccccc4)cccc3C(=O)N([C@@H](C)CO)C[C@H]2C)cc1 was read as U2OS ROS induce -9.
Screening C[C@@H]1CN([C@H](C)CO)C(=O)c2cc(NS(=O)(=O)c3ccc(Cl)cc3)ccc2O[C@H]1CN(C)Cc1ccc(C(F)(F)F)cc1 returned U2OS ROS induce 1.
`CN(C)S(=O)(=O)c1ccc2c(c1)/C(=C/c1cc3c([nH]1)CCCC3)C(=O)N2` gave U2OS ROS induce 98*.
`COc1ccc(NC(=O)Nc2cccc3c2O[C@H](CN(C)S(=O)(=O)c2cccs2)[C@@H](C)CN([C@@H](C)CO)C3=O)cc1` gave U2OS ROS induce -4.
Screening O=C(Cn1cccc1)Nc1ccccc1Cl returned U2OS ROS induce -7.
Screening COc1ccc(S(=O)(=O)N(C)C[C@@H]2Oc3ccc(NC(=O)Nc4c(C)noc4C)cc3C(=O)N([C@@H](C)CO)C[C@H]2C)cc1 returned U2OS ROS induce -8.
Screening COC(=O)CN1c2ccccc2NC2=C(C(=O)CC(C)(C)C2)C1c1ccc(OC)cc1 (centres undefined) returned U2OS ROS induce -5.
C=C1C(=O)O[C@@H]2/C=C(/CO)CC/C=C(/C)C[C@H](OC(=O)C(C)CO)[C@@H]12 (some centres undefined) was read as U2OS ROS induce 154*.
`CC(CCc1ccccc1)NC(=O)C1=CCN(S(=O)(=O)c2ccc(F)cc2)CC1` (centres undefined) gave U2OS ROS induce -3.
`C[C@@H]1CN([C@H](C)CO)C(=O)c2cccc(NC(=O)Nc3ccc(C(F)(F)F)cc3)c2O[C@@H]1CN(C)C(=O)Nc1ccc2c(c1)OCO2` gave U2OS ROS induce 94*.
C[C@@H]1CN([C@H](C)CO)C(=O)CCCn2nncc2CO[C@H]1CN(C)C was read as U2OS ROS induce -2.
O=C(Nc1sc2c(c1C(=O)NCc1ccco1)CCCC2)c1cccs1 was read as U2OS ROS induce 39.
For Cc1ccc(-c2cc(C(F)F)n3ncc(C(=O)NCc4cn(C)nc4C)c3n2)cc1 the results were U2OS ROS induce 135*.
For Cc1noc(C)c1S(=O)(=O)N(C)C[C@H]1Oc2c(NC(=O)C3CC3)cccc2C(=O)N([C@@H](C)CO)C[C@H]1C the results were U2OS ROS induce -10.
C[C@H]1CN([C@@H](C)CO)C(=O)c2cccc(NS(C)(=O)=O)c2O[C@H]1CN(C)CC1CCCCC1 was read as U2OS ROS induce -6.
For CS(=O)(=O)/C(C#N)=C/Nc1cnccn1 the results were U2OS ROS induce 6.
Screening COCCOC(=O)N1C(=O)[C@@]2(c3cc(C#CC4(O)CCCCCC4)ccc31)[C@H](C(=O)N1CCN(c3ncccn3)CC1)[C@H]1C(=O)O[C@H](c3ccccc3)[C@H](c3ccccc3)N1[C@@H]2c1ccc(O)cc1 returned U2OS ROS induce 17.
For C[C@@H]1CN([C@@H](C)CO)C(=O)CCCn2nncc2CO[C@H]1CN(C)S(=O)(=O)c1ccc(Oc2ccccc2)cc1 the results were U2OS ROS induce 28.
Screening C[C@H]1CN([C@@H](C)CO)C(=O)c2cc(NC(=O)Nc3ccc4c(c3)OCO4)ccc2O[C@@H]1CN(C)C(=O)Nc1ccc(C(F)(F)F)cc1 returned U2OS ROS induce 21.
Screening Cc1ccc(S(=O)(=O)N(C)C[C@H]2Oc3c(NS(C)(=O)=O)cccc3C(=O)N([C@@H](C)CO)C[C@H]2C)cc1 returned U2OS ROS induce -1.
CCOC(=O)c1ccc(NC(=O)CC2Nc3cccc4cccc(c34)NC2=O)cc1 (centres undefined) was read as U2OS ROS induce 20.
`CCOC(=O)c1c(NC(=O)c2nc3ncccn3n2)sc2c1CCC(C)C2` (centres undefined) gave U2OS ROS induce -6.
`CCN(CC)C(=O)Nc1ccc(OC)cc1` gave U2OS ROS induce 6.
Screening Cc1noc(C)c1NC(=O)Nc1cccc2c1O[C@H](CN(C)CC1CCCCC1)[C@H](C)CN([C@@H](C)CO)C2=O returned U2OS ROS induce 47.
CC(Oc1ccc(C(C)(C)C)cc1)c1nc(-c2ccccn2)no1 (centres undefined) was read as U2OS ROS induce -1.
`CC(C)NC(=O)N(C)C[C@@H]1Oc2c(NC(=O)Nc3ccc4c(c3)OCO4)cccc2C(=O)N([C@H](C)CO)C[C@@H]1C` gave U2OS ROS induce 17.
Cc1noc(C)c1NC(=O)Nc1ccc2c(c1)C(=O)N([C@H](C)CO)C[C@H](C)[C@H](CN(C)S(=O)(=O)c1cccs1)OCCCC[C@@H](C)O2 was read as U2OS ROS induce -11.
CC1(C)OC(=O)C(=CNc2ccccc2)C(=O)O1 was read as U2OS ROS induce -12.
C[C@H](CO)N1C[C@H](C)[C@@H](CN(C)Cc2ccc(-c3ccccc3)cc2)Oc2c(NC(=O)c3cnccn3)cccc2C1=O was read as U2OS ROS induce 45.
`C[C@@H]1CCCCO[C@H](CN(C)S(C)(=O)=O)[C@@H](C)CN([C@H](C)CO)C(=O)c2cc(NC(=O)Cc3ccccc3)ccc2O1` gave U2OS ROS induce 5.
Screening Fc1ccc(C=Nc2ccc3ccccc3c2)cc1 returned U2OS ROS induce 17.
`COc1ccc(C#Cc2cnc3c(c2)C(=O)N([C@H](C)CO)C[C@H](C)[C@H](CN(C)C(=O)Nc2ccc4c(c2)OCO4)O3)cc1OC` gave U2OS ROS induce 118*.
